Some of the results follow. A number with no mark means an inactive call. The source made the active and inactive calls. Rule as the data show it: active = activation above about 18%; inactive = the rest.

The nature of the assay: activation of mu-delta opioid heterodimer signal – cell-based, luminescence, counter-screen for HTR5A agonist project (AID 504913). The settings on record: U2OS counter-screen cells, complementation luminescence, 3 h; at 9.3 µM; stronger effect = higher value.
In the case of `Cc1ccc(CCC(=O)Nc2ncc(Cc3cc(Cl)ccc3Cl)s2)o1`, the activation is 32.2% (active).

Turning to `CC(C)OC(=O)c1c(NC(=O)c2ccco2)sc2c1CCCC2`, the activation is 4.46%.

Consider `O=C(CNCc1ccco1)Nc1cc(S(=O)(=O)N2CCOCC2)ccc1N1CCCC1`, for which the activation was 3.16%.

For the molecule `Cc1oc2c(F)c(F)c(F)c(F)c2c1S(=O)(=O)Nc1cccc(C(F)(F)F)c1`, the activation was -0.99%.

Turning to `CNC(=S)N/N=C/c1ccc(OCc2ccccc2)c(Br)c1`, the activation was -1.02%.

Take `c1ccc(-n2nc3ccccc3n2)cc1`: the activation was 2.66%.

With `COc1c(Cl)cc(C(=O)Nc2ccc(Cl)cn2)cc1Cl`, the activation was 9.05%.

For `COc1ccc(S(=O)(=O)N2CCN(CC(=O)N3c4ccccc4CC3C)CC2)cc1OC` (stereo not given), the activation was 4.47%.

In the case of `CN1c2ccc(C=O)c3c(C=O)ccc(c23)N(C)C1(C)C`, the activation was 107% (active).

With `CCOc1ccc(NC(=O)Nc2cc(C)on2)cc1`, the activation is 0.12%.

As for `CC(C)CC(=O)N/C(N)=N/c1nc2ccccc2s1`, the activation is 5.76%.

As to `Cc1c(C(=O)OCC(=O)N2CCCC2=O)oc2ccccc12`, the activation was 1.27%.

Take `COc1ccccc1S(=O)(=O)NCc1ccc(C(=O)N(C)Cc2ccc(F)cc2)cc1`: the activation is 3.43%.

On to `COC(=O)c1cc(C(=O)OCC(=O)Nc2cc(C)on2)cc([N+](=O)[O-])c1`, for which the activation was 1.24%.

On to `Cc1ccc(CN2CCN(Cc3ccc(OCCO)cc3)CC2CCO)o1` (stereo not given), for which the activation was -0.37%.

For the molecule `CN(c1ccccc1)S(=O)(=O)c1cc(C(=O)N2CCN(c3ncccn3)CC2)ccc1Cl`, the activation was -0.79%.

Take `CCn1nc(C(=O)OCC(=O)N2c3ccccc3CC2C)c2ccccc2c1=O` (stereo not given): the activation is 1.02%.

On to `COc1ccc(-c2ocnc2C(=O)Nc2ccc3c(c2)CCC3)cc1`, for which the activation is -2.69%.

In the case of `C/C(=N\NC(=O)CNc1cccc2ccccc12)c1ccc(Br)s1`, the activation was -1.65%.

Regarding `CC(NC(=O)c1cc(-c2ccccc2)on1)c1ccccc1` (stereo not given), the activation is 40.1% (active).

Consider `CCC(C)NC(=O)CCCc1ccccc1` (stereo not given), for which the activation was 1.02%.

As for `COc1cc2c(-c3ccc4c(c3)OCO4)c(-c3ccsc3)oc(=O)c2cc1OC`, the activation was -2.61%.

As for `CC(=O)N1CCN(c2ccccc2NC(=S)NC(=O)c2cc3ccccc3o2)CC1`, the activation is 0.56%.

Take `CC(=O)COc1ccc2c(-c3ccccc3)cc(=O)oc2c1`: the activation was 63.2% (active).

As for `CCN(CC(=O)Nc1cccc(S(=O)(=O)N2CCCCC2)c1)Cc1ccccc1`, the activation was 4.65%.

These data come from PubChem BioAssay AID504913 (The Scripps Research Institute Molecular Screening Center, 2011).
